Laboratory results taken from the supplement of paper PMC6555819.

Legend:
Experiment in all cases: PBM binding z-score (relative to random genomic background probes); higher = stronger binding; sequences stand for … in GC…GCGATTGACAGCGTAGAATGAAGG
[1] = system: FXR:RXRa (NR concentration 270 nM, RXRa partner concentration 90 nM)
Procedure, shortened: (§1)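 Binding buffer was PBS pH 7.4 with 2% milk, 0.02% Triton X-100, 1 mM DTT, 0.2 mg/mL BSA and 0.4 mg/ml salmon testes DNA. In it, ligand-free nuclear receptor dimers were incubated 1 h on custom Agilent 4×180K protein-binding microarrays carrying double-stranded probes. Antibodies against each partner (one per run) detected binding, and z-scores were calculated against random background probes after regression normalization of scanned fluorescence.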

[2] = system: LXRa:RXRa (NR concentration 270 nM, RXRa partner concentration 90 nM)
Procedure, shortened: as §1

[3] = system: LXRa homodimer (NR concentration 270 nM)
Procedure, shortened: as §1

[4] = system: LXRb:RXRa (NR concentration 270 nM, RXRa partner concentration 90 nM)
Procedure, shortened: as §1

[5] = system: LXRb homodimer (NR concentration 270 nM)
Procedure, shortened: as §1

[6] = system: PPARa:RXRa (NR concentration 270 nM, RXRa partner concentration 90 nM)
Procedure, shortened: as §1

[7] = system: PPARg:RXRa (NR concentration 180 nM, RXRa partner concentration 90 nM)
Procedure, shortened: as §1

[8] = system: PPARg:RXRa 270nM:90nM, anti-RXR (NR concentration 270 nM, RXRa partner concentration 90 nM)
Procedure, shortened: as §1

[9] = system: PPARg:RXRa 30nM:10nM, anti-RXR (NR concentration 30 nM, RXRa partner concentration 10 nM)
Procedure, shortened: as §1

[10] = system: PPARg:RXRa 90nM:30nM, anti-RXR (NR concentration 90 nM, RXRa partner concentration 30 nM)
Procedure, shortened: as §1

[11] = system: PPARg:RXRa DBDmut IVT, anti-RXR (DBD mutation: RXRa K156A/R161A, NR concentration 270 nM, RXRa partner concentration 90 nM)
Procedure, shortened: as §1

[12] = system: PPARg:RXRa IVT, anti-PPARg (NR concentration 270 nM, RXRa partner concentration 90 nM)
Procedure, shortened: as §1

[13] = system: PPARg DBDmut:RXRa IVT, anti-PPARg (DBD mutation: PPARg1 K132A/R137A, NR concentration 270 nM, RXRa partner concentration 90 nM)
Procedure, shortened: as §1

[14] = system: PPARg DBDmut IVT, anti-PPARg (DBD mutation: PPARg1 K132A/R137A, NR concentration 270 nM)
Procedure, shortened: as §1

[15] = system: PPARg homodimer (NR concentration 180 nM)
Procedure, shortened: as §1

[16] = system: PXR:RXRa (NR concentration 270 nM, RXRa partner concentration 90 nM)
Procedure, shortened: as §1

[17] = system: PXR homodimer (NR concentration 270 nM)
Procedure, shortened: as §1

[18] = system: RARa:RXR (NR concentration 270 nM, RXRa partner concentration 90 nM)
Procedure, shortened: as §1

[19] = system: RARa homodimer (NR concentration 270 nM)
Procedure, shortened: as §1

[20] = system: RARb:RXRa (NR concentration 270 nM, RXRa partner concentration 90 nM)
Procedure, shortened: as §1

Sequence	PBM binding z-score [1]	PBM binding z-score [2]	PBM binding z-score [3]	PBM binding z-score [4]	PBM binding z-score [5]	PBM binding z-score [6]	PBM binding z-score [7]	PBM binding z-score [8]	PBM binding z-score [9]	PBM binding z-score [10]	PBM binding z-score [11]	PBM binding z-score [12]	PBM binding z-score [13]	PBM binding z-score [14]	PBM binding z-score [15]	PBM binding z-score [16]	PBM binding z-score [17]	PBM binding z-score [18]	PBM binding z-score [19]	PBM binding z-score [20]
GGAACGAGGGCATTCGAGTTTATAGCATGGCGAT	1.12	4.61	0.296	0.629	-0.537	1.57	0.982	0.798	-0.0706	0.209	2.91	2.31	-0.439	-0.834	-0.0637	5.87	7.33	1.14	-0.16	1.9
ATCTCTAGGTAACCGAGTTCAGTGAATGCCGAAC	0.422	0.883	1.08	0.706	0.377	1.44	0.672	1.1	-0.103	0.724	3.51	2.9	0.719	0.977	0.0322	2.93	2.94	1.04	0.216	0.826
AGAATGAGGTTATTAACATCAGGGAATTGCGGTC	1.93	1.61	0.0364	1.24	0.0777	2.63	1.32	1.34	0.42	0.938	2.7	2.3	0.432	0.815	0.441	1.18	0.616	1.36	0.203	1.2
CCTATTAGCTGACCATAAGGGCAACCGAAGCTCG	0.524	0.335	0.221	0.0745	0.36	0.273	0.333	-0.0328	-0.243	-0.184	0.163	0.429	-0.689	0.266	1.42	0.183	0.353	0.375	0.765	1.18
ACAGACAGGTGATGAAGGTAACTCTGGCTATCAT	-0.247	-0.358	-0.109	-0.536	-0.538	-0.229	0.485	-0.185	0.143	0.132	0.0322	0.477	0.353	0.0262	0.0574	-0.19	-0.412	0.0777	-0.252	0.114
CATTACGGGTCACTCCAGGTTATAGCATCGGAGT	5.62	7.54	4.42	5.55	1.54	4.96	4.53	4.77	1.56	3.53	3.99	4.96	1.72	1.65	2.09	5.11	0.705	3.78	0.9	3.97
TCTAGTTGATCAAAGGTCACACACTCGAAATGCG	5.64	5.85	3.84	5.63	1.9	5.8	7.89	7.86	7.94	8.62	2.34	4.45	1.08	1.36	4.93	5.73	2.14	6.33	3.64	4.85
TTACCAAGGTGAAAGGTCGTTGACGCACGCCTTG	4.03	3.4	0.245	2.91	-0.135	5.49	8.84	8.07	6.9	8.64	2.81	4.77	0.591	0.0484	2.15	4.13	0.552	5.9	-0.179	3.21
GATACAGGGTCAAGGCGAGAGTACGCGTATTGAT	6.79	4.05	-0.0981	3.74	0.243	5.39	5.7	5.39	2.2	4.05	2.65	3.72	2.63	0.177	3.25	3.76	0.46	4.83	1.14	4.37
